Source: PubChem BioAssay
Rows were chosen to be rich in hits. Some 19% of all compounds tested hit in one or more screens of this group.
IL1B secr inh = inflammasome signaling inhibition, IL-1 beta readout; THP-1 LPS/ATP IL-1B secretion, AlphaLISA, 16 h; hits give low values; activity change, % at 57.5 µM; 4.7% of 360,000 active; in the data active = activity change below about -50%; inconclusive = mostly about -30% to -49%
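THP-1 cells pretreated 1 hr with compounds (up to 57.5 uM final), then stimulated with LPS (250 ng/mL final) plus ATP (1.25 mM final); secreted IL-1B measured by AlphaLISA after 16 hr, decreased signal indicating inhibition.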
DT40 TDP1 no CPT = qHTS for Inhibitors of human tyrosyl-DNA phosphodiesterase 1 (TDP1): qHTS in cells in absence of CPT; Potency, µM (series often up to 46.2 µM), without a hit: at the top dose activity change, negative = growth inhibition, usual class: inhibitors; DT40 Tdp1-/- hTDP1 cells, no CPT, ATP luminescence, 48 h; 15% of 420,000 active; also: potency is read from the fitted curve at half-maximal effect; nearly all actives have a fitted effect of over 55% in size
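Luminescent ATP content (CellTiter-Glo) served as the growth readout. Knockout chicken DT40 cells expressing human TDP1 were exposed to compounds without camptothecin for a minimum 48 hr at 37 °C.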
HT1080-NT tox = kills 2HG-producing HT-1080-NT fibrosarcoma cells; HT-1080-NT fibrosarcoma viability, CellTiter-Glo ATP luminescence, 48 h; Potency, µM (doses to about 46.1 µM), inactives show top-dose activity, negative = less viability, usual class: cytotoxic; 1.6% of 360,000 active;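 also: NT is the 2HG producing partner of a matched IDH1 knockdown line; potency is read from the fitted curve at half-maximal effect; 0% = DMSO-treated cells and -100% = media-only wells without cells; nearly all actives have a fitted effect of over 55% in size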
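HT-1080-NT fibrosarcoma cells (2HG-overproducing), 750 cells/well in RPMI with 5% FBS, dosed after 2 h and incubated 48 h at 37C. CellTiter-Glo luminescence normalized to DMSO and no-cell wells; concentration-response curves fitted and classed.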
HT1080 IDH1KD tx = HT-1080 IDH1 knockdown cell toxicity (counter line); HT-1080 IDH1 knockdown viability, ATP luminescence, 48 h; Potency, µM (highest dose often 46.1 µM), inactives show at the top dose activity, negative = toxicity, usual class: cytotoxic; AID 686971; 2% of 360,000 active;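 also: potency is read from the fitted curve at half-maximal effect; 0% = DMSO wells and -100% = cell-free medium wells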
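After a 2 h attachment period, IDH1KD HT-1080 cells took pin-transferred compound for 48 h at 37 °C; ATP-based luminescence after 10 min room-temperature reagent incubation reported viability.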
DT40 TDP1 CPT = DT40-hTDP1 cell growth loss with CPT; AID 686979; chicken DT40 Tdp1-/-;hTDP1 cells + 20 nM CPT, ATP luminescence, 48 h; Potency, µM (top dose mostly 46.2 µM), without a hit: at the top dose activity change, negative = growth inhibition, most hits filed as inhibitors; 12% of 420,000 active; also: potency is read from the fitted curve at half-maximal effect; nearly all actives have a fitted effect of over 55% in size
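Chicken DT40 Tdp1-/- cells complemented with human TDP1, 400 cells/well, exposed to compounds plus 20 nM camptothecin for at least 48 h at 37 C; viability read as ATP content by CellTiter-Glo luminescence.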
Active calls of the source: *; [ ] = another dose, or the depositor's remark. Unless noted, calls follow the shape of the dose curve; as a rule, active = well fitted curve in the direction sought with a large enough effect; inconclusive = small, poorly fitted or top-dose-only effect, or another doubt; inactive = no such curve, though single readings can be large; an effect the other way counts as inactive or inconclusive. Unless noted, % is scaled to controls: 0 for no effect and ±100 for the full control effect.

Results for COc1ccccc1N1CCN(C(=O)Nc2cccc(C)c2)CC1 ?
IL1B secr inh: -12; DT40 TDP1 no CPT: inconclusive; HT1080-NT tox: 9%; HT1080 IDH1KD tx: 3%; DT40 TDP1 CPT: 9%

What do the screens show for `O=C(COc1coc(CN2CCN(c3ccccc3)CC2)cc1=O)Nc1cccc(F)c1`?
IL1B secr inh: 14; DT40 TDP1 no CPT: -21%; HT1080-NT tox: -1%; HT1080 IDH1KD tx: -2%; DT40 TDP1 CPT: -23%

How did O=C(/C=C/Nc1ccc(Oc2ccccc2Cl)cc1)c1ccco1 do in these assays?
IL1B secr inh: -23; DT40 TDP1 no CPT: 15µM*; HT1080-NT tox: inconclusive; HT1080 IDH1KD tx: inconclusive; DT40 TDP1 CPT: 18µM*

Results for CCOc1ccc(CSC(=N)N)cc1Cl ?
IL1B secr inh: -52*; DT40 TDP1 no CPT: 12µM*; HT1080-NT tox: -6%; HT1080 IDH1KD tx: -11%; DT40 TDP1 CPT: 15µM*

Results for CCc1ccc(C(=O)NNc2ccc(Cl)cc2)cc1 ?
IL1B secr inh: -23; DT40 TDP1 no CPT: -17%; HT1080-NT tox: inconclusive; HT1080 IDH1KD tx: 6.5µM*; DT40 TDP1 CPT: -9%

What do the screens show for `C[C@H](CO)N1C[C@H](C)[C@@H](CN(C)Cc2ccc(C(=O)O)cc2)Oc2c(NS(=O)(=O)c3ccc(F)cc3)cccc2C1=O`?
IL1B secr inh: -6; DT40 TDP1 no CPT: -7%; HT1080-NT tox: 11%; HT1080 IDH1KD tx: 10%; DT40 TDP1 CPT: 10%

Results for Cc1ccc(-c2cnc3c(Nc4cccc(OC(F)(F)C(F)F)c4)nccn23)cc1 ?
IL1B secr inh: -17; DT40 TDP1 no CPT: 16µM*; HT1080-NT tox: 20%; HT1080 IDH1KD tx: inconclusive; DT40 TDP1 CPT: 23µM*

How did CC(=O)c1ccc(-c2nnc(CCC(=O)N3CCCC(C(=O)CC(C)C)C3)o2)s1 (stereo not given) do in these assays?
IL1B secr inh: 3; DT40 TDP1 no CPT: inconclusive; HT1080-NT tox: 6%; HT1080 IDH1KD tx: 10%; DT40 TDP1 CPT: 13µM*

How did N=c1n(CCN2CCCCC2)c2ccccc2n1CC(O)c1ccc(Cl)c(Cl)c1 (stereo not given) do in these assays?
IL1B secr inh: -68*; DT40 TDP1 no CPT: 8.2µM*; HT1080-NT tox: 11µM*; HT1080 IDH1KD tx: 13µM*; DT40 TDP1 CPT: 3.7µM*

How did CCOC(=O)/C=C/C(=O)Nc1cc(S(=O)(=O)Nc2ccc(OC)cc2)ccc1N1CCOCC1 do in these assays?
IL1B secr inh: -107*; DT40 TDP1 no CPT: 5.2µM*; HT1080-NT tox: -14%; HT1080 IDH1KD tx: -9%; DT40 TDP1 CPT: 5.8µM*

Results for O=S(=O)(Nc1ccc(-n2cccc2)cc1)c1ccccc1 ?
IL1B secr inh: 1; DT40 TDP1 no CPT: inconclusive; HT1080-NT tox: -3%; HT1080 IDH1KD tx: -15%; DT40 TDP1 CPT: inconclusive

What do the screens show for `CCOc1ccc(NC(=O)C(=O)c2cc(C)n(-c3cc(C)cc(C)c3)c2C)cc1`?
DT40 TDP1 no CPT: 21µM*; DT40 TDP1 CPT: inconclusive

Results for Cc1ccc(-c2csc(NC(=O)c3ccc4c(=O)n5c(nc4c3)CCCCC5)n2)cc1 ?
IL1B secr inh: 0; DT40 TDP1 no CPT: 13µM*; HT1080-NT tox: 12%; HT1080 IDH1KD tx: 3%; DT40 TDP1 CPT: 10µM*

What do the screens show for `CS(=O)(=O)Nc1ccc(C2=NN(C(=O)C3CCCCC3)C(c3cccs3)C2)cc1` (stereo not given)?
IL1B secr inh: -59*; DT40 TDP1 no CPT: 23µM*; HT1080-NT tox: -14%; HT1080 IDH1KD tx: inconclusive; DT40 TDP1 CPT: inconclusive

What do the screens show for `O=C(COC(=O)c1cc(Br)ccc1O)Nc1cc(S(=O)(=O)N2CCCC2)ccc1Cl`?
IL1B secr inh: 17; DT40 TDP1 no CPT: -2%; HT1080-NT tox: -2%; HT1080 IDH1KD tx: 4%; DT40 TDP1 CPT: -4%

Results for CC(C)c1ccc(NC(=O)c2cc(S(=O)(=O)NCc3ccccc3Cl)ccc2F)cc1 ?
DT40 TDP1 no CPT: 9.2µM*; DT40 TDP1 CPT: 6.5µM*

How did CCCc1c(-c2ccc(F)cc2F)ncn1Cc1cccc(-c2ccccc2)c1 do in these assays?
IL1B secr inh: -9; DT40 TDP1 no CPT: 4.1µM*; HT1080-NT tox: inconclusive; HT1080 IDH1KD tx: inconclusive; DT40 TDP1 CPT: 5.2µM*

How did CCn1c(SCC(=O)NCc2ccccc2)nnc1-c1c[nH]c2ccccc12 do in these assays?
IL1B secr inh: -12; DT40 TDP1 no CPT: -12%; HT1080-NT tox: 3%; HT1080 IDH1KD tx: 7%; DT40 TDP1 CPT: inconclusive

What do the screens show for `CCN(C(=O)CN1C(=O)NC(c2ccccc2)(c2ccc(C)c(C)c2)C1=O)C1CCS(=O)(=O)C1` (stereo not given)?
IL1B secr inh: -1; DT40 TDP1 no CPT: inconclusive; HT1080-NT tox: -6%; HT1080 IDH1KD tx: -13%; DT40 TDP1 CPT: 1%

What do the screens show for `CN1CCN(C(CNC(=O)C(=O)NC2CCCCC2)c2ccc(F)cc2)CC1` (stereo not given)?
IL1B secr inh: -14; DT40 TDP1 no CPT: -3%; HT1080-NT tox: -1%; HT1080 IDH1KD tx: -4%; DT40 TDP1 CPT: 9%

How did O=S(=O)(Nc1nc2ccccc2nc1NCc1ccco1)c1ccc(F)cc1 do in these assays?
IL1B secr inh: 70; DT40 TDP1 no CPT: -11%; HT1080-NT tox: -9%; HT1080 IDH1KD tx: -4%; DT40 TDP1 CPT: -23%

Results for Cc1ccccc1C1(CC(=O)N2CCCCC2c2cccnc2)CC(=O)N(C2CCCC2)C1=O (stereo not given) ?
DT40 TDP1 no CPT: inconclusive; DT40 TDP1 CPT: -4%[9.04 µM]

What do the screens show for `Cc1nnc(SCC(=O)NC(C)(C)C)n1C1CCCCC1`?
IL1B secr inh: 16; DT40 TDP1 no CPT: -7%; HT1080-NT tox: 23%; HT1080 IDH1KD tx: 28%; DT40 TDP1 CPT: 17%

Results for Cc1ccc(C(=O)N(Cc2nnc(-c3ccccc3Cl)o2)C2CC2)o1 ?
IL1B secr inh: -10; DT40 TDP1 no CPT: 18µM*; HT1080-NT tox: -3%; HT1080 IDH1KD tx: -2%; DT40 TDP1 CPT: inconclusive

How did Cn1c(=O)cc(Nc2ccc(Cl)cc2)[nH]c1=O do in these assays?
IL1B secr inh: 41; DT40 TDP1 no CPT: 21µM*; HT1080-NT tox: 0%; HT1080 IDH1KD tx: -4%; DT40 TDP1 CPT: inconclusive

What do the screens show for `CC(C)=CCC[C@@](C)(O)[C@H]1CC=C(C)CC1`?
DT40 TDP1 no CPT: -3%; DT40 TDP1 CPT: -8%

How did C=CCn1c(SCC(=O)Nc2c(C)n(C)n(-c3ccccc3)c2=O)nc2sc(C)c(C)c2c1=O do in these assays?
IL1B secr inh: -25; DT40 TDP1 no CPT: inconclusive; HT1080-NT tox: 6%; HT1080 IDH1KD tx: -4%; DT40 TDP1 CPT: -29%

How did CCCOc1ccc(CNC(=O)c2ccc3c(c2)N(Cc2ccccc2)CCS3)cc1 do in these assays?
DT40 TDP1 no CPT: 18µM*; DT40 TDP1 CPT: inconclusive
